Results published in PMC7862700, “An all-to-all approach to the identification of sequence-specific readers for epigenetic DNA modifications on cytosine”.

What was measured:
Assay in all cases: DAPPL (digital affinity profiling via proximity ligation, sequencing); 10 mM Tris-HCl pH 7.5, 50 mM NaCl, 1 mM DTT, 4% glycerol, room temperature, 30 min; GST-TFs on glutathione beads, 16-mer random dsDNA library, 0.1% formaldehyde crosslink after washing; high values mean tight binding
Settings in all cases: protein: recombinant; tags: N-terminal GST; dsDNA, one strand shown
[1] = target: T1, FLI1 (Homo sapiens, UniProt Q01543 1-452)
T1 sequence: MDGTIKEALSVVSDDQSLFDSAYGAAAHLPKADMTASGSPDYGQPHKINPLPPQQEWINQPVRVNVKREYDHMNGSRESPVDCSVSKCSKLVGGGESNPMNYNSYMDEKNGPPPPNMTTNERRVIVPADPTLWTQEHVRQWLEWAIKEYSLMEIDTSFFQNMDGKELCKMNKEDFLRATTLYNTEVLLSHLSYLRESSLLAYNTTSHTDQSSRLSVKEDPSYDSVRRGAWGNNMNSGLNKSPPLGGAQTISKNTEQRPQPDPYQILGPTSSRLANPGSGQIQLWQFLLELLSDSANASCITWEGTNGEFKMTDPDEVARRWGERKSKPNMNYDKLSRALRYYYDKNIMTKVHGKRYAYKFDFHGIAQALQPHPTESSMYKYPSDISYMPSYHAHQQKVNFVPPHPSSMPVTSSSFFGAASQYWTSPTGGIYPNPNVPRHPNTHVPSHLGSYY
How it was run: (§1)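 Pools were built from human transcription factors expressed in yeast as GST fusions, captured on glutathione beads and DNA-barcoded, along with a tag-only sample. Incubation with 200 nmole of a 16-mer random double-stranded DNA library lasted 30 min at room temperature in Tris/NaCl/DTT/glycerol buffer, and was followed by washing, 0.1% formaldehyde crosslinking, proximity ligation, PCR amplification and Illumina NextSeq500 sequencing. Binding signal is the quotient of each hexamer's read frequency for a factor and its frequency for the tag-only sample.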

[2] = target: T2, ELK1 (Homo sapiens, UniProt P19419 1-428)
T2 sequence: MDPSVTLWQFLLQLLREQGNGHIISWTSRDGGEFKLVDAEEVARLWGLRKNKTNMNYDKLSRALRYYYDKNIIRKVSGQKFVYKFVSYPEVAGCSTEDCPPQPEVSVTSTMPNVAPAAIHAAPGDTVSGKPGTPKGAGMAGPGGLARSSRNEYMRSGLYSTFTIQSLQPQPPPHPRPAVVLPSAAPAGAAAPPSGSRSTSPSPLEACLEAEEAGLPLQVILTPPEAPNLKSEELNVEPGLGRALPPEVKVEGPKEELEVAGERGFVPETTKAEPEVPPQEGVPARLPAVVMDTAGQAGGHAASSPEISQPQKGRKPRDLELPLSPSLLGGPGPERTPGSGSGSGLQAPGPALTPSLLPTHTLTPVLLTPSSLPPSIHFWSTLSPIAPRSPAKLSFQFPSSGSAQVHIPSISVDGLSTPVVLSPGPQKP
How it was run: as §1

[3] = target: T3, GABPA (Homo sapiens, UniProt Q06546 1-454)
T3 sequence: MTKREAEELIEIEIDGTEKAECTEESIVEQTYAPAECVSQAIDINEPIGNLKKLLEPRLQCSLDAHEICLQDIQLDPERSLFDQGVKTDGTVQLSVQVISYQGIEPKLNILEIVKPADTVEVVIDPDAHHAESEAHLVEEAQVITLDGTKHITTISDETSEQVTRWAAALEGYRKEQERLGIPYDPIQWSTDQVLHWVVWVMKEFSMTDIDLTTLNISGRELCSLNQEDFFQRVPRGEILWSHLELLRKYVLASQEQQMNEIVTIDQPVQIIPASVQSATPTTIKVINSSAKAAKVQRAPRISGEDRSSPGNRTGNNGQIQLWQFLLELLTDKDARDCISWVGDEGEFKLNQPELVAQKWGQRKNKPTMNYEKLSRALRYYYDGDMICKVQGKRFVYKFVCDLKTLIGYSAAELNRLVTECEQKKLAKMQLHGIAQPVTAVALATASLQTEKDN
How it was run: as §1

[4] = target: ELF1 (Homo sapiens, UniProt P32519 1-619)
ELF1, sequence (P32519 whole entry): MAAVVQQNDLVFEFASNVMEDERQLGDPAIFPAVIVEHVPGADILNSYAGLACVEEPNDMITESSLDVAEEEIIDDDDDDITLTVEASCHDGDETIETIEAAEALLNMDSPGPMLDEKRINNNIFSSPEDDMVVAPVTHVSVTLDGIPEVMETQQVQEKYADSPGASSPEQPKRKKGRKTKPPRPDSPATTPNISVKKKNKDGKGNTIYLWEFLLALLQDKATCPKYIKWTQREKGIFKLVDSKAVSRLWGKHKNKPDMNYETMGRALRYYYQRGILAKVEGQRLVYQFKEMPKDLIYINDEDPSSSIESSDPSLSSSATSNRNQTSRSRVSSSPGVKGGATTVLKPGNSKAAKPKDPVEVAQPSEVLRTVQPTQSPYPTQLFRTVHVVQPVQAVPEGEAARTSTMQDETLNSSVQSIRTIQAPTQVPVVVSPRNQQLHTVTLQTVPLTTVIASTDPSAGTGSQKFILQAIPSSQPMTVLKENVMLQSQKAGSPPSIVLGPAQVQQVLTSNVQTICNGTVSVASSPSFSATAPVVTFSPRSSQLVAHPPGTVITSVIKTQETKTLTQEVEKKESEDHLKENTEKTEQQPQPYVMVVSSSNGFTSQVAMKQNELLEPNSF
How it was run: as §1

[5] = target: SPI1 (Homo sapiens, UniProt P17947 1-270)
How it was run: as §1

[6] = target: SPIB (Homo sapiens, UniProt Q01892 1-262)
SPIB, sequence (Q01892 whole entry): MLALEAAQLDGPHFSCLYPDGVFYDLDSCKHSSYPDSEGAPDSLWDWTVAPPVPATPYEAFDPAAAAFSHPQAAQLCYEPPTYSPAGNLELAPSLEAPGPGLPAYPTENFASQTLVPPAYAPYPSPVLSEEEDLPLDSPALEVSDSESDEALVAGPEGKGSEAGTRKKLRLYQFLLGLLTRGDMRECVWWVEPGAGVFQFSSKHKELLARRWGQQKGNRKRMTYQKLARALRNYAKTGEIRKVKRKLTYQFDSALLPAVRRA
How it was run: as §1

[7] = target: T4, ELK3 (Homo sapiens, UniProt P41970 1-407)
T4 sequence: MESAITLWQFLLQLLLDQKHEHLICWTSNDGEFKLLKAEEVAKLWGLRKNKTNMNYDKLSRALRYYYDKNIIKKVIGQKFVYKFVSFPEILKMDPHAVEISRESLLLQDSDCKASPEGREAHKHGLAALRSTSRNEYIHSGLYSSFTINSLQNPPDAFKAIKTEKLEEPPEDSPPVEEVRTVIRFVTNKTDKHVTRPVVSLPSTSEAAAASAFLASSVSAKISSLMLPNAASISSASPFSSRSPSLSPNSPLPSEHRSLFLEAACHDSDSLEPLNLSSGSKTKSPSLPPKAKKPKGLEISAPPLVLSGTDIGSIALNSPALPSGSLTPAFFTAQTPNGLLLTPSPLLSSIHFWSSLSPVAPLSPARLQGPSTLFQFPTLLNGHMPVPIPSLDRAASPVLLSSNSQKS
How it was run: as §1

[8] = target: ETV5 (Homo sapiens, UniProt P41161 1-510)
ETV5, sequence (P41161 whole entry): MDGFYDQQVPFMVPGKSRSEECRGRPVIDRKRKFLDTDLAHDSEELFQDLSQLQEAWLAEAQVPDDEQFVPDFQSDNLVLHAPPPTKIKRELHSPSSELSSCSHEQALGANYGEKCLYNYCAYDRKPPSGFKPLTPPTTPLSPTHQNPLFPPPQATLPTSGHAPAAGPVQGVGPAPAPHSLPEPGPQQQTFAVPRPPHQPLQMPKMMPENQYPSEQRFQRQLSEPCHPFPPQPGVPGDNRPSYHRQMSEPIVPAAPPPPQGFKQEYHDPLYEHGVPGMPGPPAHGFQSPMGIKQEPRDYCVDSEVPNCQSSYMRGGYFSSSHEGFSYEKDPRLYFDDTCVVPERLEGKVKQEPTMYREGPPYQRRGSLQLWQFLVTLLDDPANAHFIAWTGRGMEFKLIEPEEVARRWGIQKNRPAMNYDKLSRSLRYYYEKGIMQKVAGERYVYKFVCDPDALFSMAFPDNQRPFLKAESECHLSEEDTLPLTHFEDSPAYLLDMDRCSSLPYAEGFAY
How it was run: as §1

[9] = target: ELF4 (Homo sapiens, UniProt Q99607 1-663)
ELF4, sequence (Q99607 whole entry): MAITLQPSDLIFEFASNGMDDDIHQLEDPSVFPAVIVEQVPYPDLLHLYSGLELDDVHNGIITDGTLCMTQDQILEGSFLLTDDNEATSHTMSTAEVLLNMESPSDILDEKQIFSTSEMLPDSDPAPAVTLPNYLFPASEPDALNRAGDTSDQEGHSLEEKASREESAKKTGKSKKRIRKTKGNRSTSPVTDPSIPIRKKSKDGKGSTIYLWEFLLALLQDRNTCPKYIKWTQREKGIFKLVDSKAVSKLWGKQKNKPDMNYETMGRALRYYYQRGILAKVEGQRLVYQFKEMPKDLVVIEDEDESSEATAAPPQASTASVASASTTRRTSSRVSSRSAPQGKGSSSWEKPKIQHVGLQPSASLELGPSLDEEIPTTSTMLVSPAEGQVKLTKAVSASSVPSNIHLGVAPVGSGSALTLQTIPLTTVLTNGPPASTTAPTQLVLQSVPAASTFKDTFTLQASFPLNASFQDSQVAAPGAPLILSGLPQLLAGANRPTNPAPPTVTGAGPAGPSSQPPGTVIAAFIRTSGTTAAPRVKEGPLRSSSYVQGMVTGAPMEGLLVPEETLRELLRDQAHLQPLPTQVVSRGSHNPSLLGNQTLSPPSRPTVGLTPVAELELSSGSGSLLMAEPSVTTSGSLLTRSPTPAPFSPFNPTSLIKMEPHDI
How it was run: as §1

[10] = target: T5, ETV2 (Homo sapiens, UniProt O00321 1-342)
T5 sequence: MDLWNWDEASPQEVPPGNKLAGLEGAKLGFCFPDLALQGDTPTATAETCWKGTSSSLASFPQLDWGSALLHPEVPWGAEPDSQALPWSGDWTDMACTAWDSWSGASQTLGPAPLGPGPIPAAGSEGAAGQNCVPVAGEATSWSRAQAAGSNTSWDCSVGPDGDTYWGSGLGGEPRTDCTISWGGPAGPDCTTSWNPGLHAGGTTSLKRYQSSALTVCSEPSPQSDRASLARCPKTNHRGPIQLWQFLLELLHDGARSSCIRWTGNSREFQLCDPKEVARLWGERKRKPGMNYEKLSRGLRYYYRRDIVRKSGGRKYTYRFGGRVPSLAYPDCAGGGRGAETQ
How it was run: as §1

[11] = target: T6, ELF3 (Homo sapiens, UniProt P78545 1-371)
T6 sequence: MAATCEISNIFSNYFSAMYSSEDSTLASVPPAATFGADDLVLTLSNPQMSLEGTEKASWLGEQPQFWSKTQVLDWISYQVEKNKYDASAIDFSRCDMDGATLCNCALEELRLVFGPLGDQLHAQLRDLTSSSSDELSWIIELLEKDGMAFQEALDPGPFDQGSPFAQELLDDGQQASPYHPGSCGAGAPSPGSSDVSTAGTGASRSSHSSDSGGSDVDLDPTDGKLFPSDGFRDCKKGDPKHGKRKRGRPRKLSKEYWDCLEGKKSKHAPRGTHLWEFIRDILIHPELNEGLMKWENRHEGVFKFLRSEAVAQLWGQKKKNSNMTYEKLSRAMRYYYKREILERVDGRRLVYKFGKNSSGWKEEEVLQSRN
How it was run: as §1

[12] = target: ETV1 (Homo sapiens, UniProt P50549 1-477)
ETV1, sequence (P50549 whole entry): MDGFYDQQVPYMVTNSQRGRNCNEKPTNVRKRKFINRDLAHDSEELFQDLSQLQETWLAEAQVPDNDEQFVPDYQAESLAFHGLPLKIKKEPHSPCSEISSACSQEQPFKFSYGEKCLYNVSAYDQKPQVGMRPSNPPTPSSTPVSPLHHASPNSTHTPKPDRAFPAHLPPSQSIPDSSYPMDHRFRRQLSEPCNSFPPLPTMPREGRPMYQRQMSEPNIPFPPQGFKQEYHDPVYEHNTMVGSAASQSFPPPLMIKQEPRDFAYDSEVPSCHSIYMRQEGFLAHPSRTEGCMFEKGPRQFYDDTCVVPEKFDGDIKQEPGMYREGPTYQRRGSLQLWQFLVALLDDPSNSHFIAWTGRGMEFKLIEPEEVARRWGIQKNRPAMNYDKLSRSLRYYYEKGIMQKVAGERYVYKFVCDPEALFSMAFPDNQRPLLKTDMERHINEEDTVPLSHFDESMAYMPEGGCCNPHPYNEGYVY
How it was run: as §1

[13] = target: T7, ERF (Homo sapiens, UniProt P50548 1-548)
T7 sequence: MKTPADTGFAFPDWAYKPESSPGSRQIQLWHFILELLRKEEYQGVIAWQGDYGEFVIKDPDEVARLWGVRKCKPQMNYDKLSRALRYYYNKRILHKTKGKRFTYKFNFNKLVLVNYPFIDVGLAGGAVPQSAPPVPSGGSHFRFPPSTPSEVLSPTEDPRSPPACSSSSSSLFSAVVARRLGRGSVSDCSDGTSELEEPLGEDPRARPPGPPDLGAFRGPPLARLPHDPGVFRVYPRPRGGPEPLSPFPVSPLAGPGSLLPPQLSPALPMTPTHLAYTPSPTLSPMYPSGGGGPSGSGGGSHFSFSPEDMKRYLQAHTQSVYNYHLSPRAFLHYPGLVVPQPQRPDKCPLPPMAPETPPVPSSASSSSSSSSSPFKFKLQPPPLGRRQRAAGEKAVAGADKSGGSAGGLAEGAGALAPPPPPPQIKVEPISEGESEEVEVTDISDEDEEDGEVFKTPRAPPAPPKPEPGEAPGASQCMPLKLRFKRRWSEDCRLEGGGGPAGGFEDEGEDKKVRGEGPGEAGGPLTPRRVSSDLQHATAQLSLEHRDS
How it was run: as §1

[14] = target: T8, ETV3L (Homo sapiens, UniProt Q6ZN32 1-361)
T8 sequence: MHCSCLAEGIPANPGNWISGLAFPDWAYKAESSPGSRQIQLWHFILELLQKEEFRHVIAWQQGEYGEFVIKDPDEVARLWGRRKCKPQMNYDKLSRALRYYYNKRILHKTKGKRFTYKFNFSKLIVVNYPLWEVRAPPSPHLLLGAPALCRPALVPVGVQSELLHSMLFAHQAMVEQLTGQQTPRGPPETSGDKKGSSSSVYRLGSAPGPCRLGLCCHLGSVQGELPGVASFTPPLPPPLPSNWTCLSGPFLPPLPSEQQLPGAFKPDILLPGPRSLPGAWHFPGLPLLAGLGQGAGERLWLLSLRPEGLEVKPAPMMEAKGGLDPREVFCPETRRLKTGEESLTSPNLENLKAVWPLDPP
How it was run: as §1

[15] = target: T9, ETS2 (Homo sapiens, UniProt P15036 1-469)
T9 sequence: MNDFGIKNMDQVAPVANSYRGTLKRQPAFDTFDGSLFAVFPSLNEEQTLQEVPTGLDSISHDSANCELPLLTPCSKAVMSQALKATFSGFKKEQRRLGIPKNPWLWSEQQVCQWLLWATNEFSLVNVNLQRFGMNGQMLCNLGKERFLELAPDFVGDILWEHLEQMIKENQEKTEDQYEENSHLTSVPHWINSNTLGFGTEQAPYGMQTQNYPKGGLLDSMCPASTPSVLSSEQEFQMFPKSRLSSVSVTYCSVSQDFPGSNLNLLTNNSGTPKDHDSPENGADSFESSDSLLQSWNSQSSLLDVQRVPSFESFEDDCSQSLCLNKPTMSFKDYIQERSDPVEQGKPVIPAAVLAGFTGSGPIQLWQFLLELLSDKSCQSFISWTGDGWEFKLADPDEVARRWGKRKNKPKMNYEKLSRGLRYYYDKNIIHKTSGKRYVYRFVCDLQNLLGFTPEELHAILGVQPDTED
How it was run: as §1

[16] = target: T10, ETV7 (Homo sapiens, UniProt Q9Y603 1-341)
T10 sequence: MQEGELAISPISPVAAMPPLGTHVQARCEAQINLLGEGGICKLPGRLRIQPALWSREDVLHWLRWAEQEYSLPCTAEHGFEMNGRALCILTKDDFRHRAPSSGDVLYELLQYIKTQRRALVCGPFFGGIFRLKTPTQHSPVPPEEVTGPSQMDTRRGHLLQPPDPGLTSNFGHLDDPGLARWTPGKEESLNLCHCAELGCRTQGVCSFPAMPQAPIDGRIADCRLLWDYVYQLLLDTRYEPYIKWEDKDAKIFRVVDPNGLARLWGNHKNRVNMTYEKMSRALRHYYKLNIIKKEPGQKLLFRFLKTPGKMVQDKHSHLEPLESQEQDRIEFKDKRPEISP
How it was run: as §1

[17] = target: ETV6 (Homo sapiens, UniProt P41212 1-452)
ETV6, sequence (P41212 whole entry): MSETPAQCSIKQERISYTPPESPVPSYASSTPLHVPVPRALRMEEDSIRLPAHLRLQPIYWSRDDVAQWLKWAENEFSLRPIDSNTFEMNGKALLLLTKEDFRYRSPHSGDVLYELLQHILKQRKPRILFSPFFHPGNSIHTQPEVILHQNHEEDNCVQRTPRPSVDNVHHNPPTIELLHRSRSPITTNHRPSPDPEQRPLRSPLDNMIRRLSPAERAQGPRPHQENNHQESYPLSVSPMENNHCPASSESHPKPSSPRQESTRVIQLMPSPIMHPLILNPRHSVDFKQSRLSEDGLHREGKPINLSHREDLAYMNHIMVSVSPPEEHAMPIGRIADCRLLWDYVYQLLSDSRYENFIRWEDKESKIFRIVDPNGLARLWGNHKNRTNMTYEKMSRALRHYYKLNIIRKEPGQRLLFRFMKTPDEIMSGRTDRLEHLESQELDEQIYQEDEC
How it was run: as §1

Sequence: CTATCA
- binding signal [1]: 1.1 fold enrichment (6-mer frequency, TF over GST control)
- binding signal [2]: 1.06 fold enrichment (6-mer frequency, TF over GST control)
- binding signal [3]: 1.1 fold enrichment (6-mer frequency, TF over GST control)
- binding signal [4]: 1.05 fold enrichment (6-mer frequency, TF over GST control)
- binding signal [5]: 1.01 fold enrichment (6-mer frequency, TF over GST control)
- binding signal [6]: 1.05 fold enrichment (6-mer frequency, TF over GST control)
- binding signal [7]: 1.11 fold enrichment (6-mer frequency, TF over GST control)
- binding signal [8]: 1.03 fold enrichment (6-mer frequency, TF over GST control)
- binding signal [9]: 1.15 fold enrichment (6-mer frequency, TF over GST control)
- binding signal [10]: 1.05 fold enrichment (6-mer frequency, TF over GST control)
- binding signal [11]: 1.02 fold enrichment (6-mer frequency, TF over GST control)
- binding signal [12]: 1 fold enrichment (6-mer frequency, TF over GST control)
- binding signal [13]: 1.06 fold enrichment (6-mer frequency, TF over GST control)
- binding signal [14]: 1.09 fold enrichment (6-mer frequency, TF over GST control)
- binding signal [15]: 1.04 fold enrichment (6-mer frequency, TF over GST control)
- binding signal [16]: 1.06 fold enrichment (6-mer frequency, TF over GST control)
- binding signal [17]: 1.03 fold enrichment (6-mer frequency, TF over GST control)
